The nature of test [1]: A CellTox Green Cytotoxicity Assay to monitor cytotoxicity in HEK293 cells - 32 hour (AID 1224881). Note: nearly all actives have a fitted effect of over 40% in size. Note: potency is the fitted concentration of half-maximal effect. An outline of the steps: (§1)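 Fluorescence from a DNA-binding dye excluded by viable cells was measured repeatedly in the same HEK293 wells (600 cells/well) during continuous compound exposure at 37 C. Each assay gives one read point: 0, 8, 16, 24, 32 or 40 h.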
Test [2] can be described thus: A CellTox Green Cytotoxicity Assay to monitor cytotoxicity in HepG2 cells - 0 hour (AID 1224882). Note: nearly all actives have a fitted effect of over 35% in size. Note: potency is the fitted concentration of half-maximal effect. An outline of the steps:
(§2)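 Real-time cytotoxicity: fluorescence of a cell-impermeant cyanine dye binding DNA of dead HepG2 cells, measured repeatedly (0–40 h) during compound exposure at 37 C. Cells seeded 600/well with reagent, dosed after 5 h.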

Test [3] is described as follows: A CellTox Green Cytotoxicity Assay to monitor cytotoxicity in HepG2 cells - 32 hour (AID 1224883). Note: nearly all actives have a fitted effect of over 50% in size. Note: potency is the fitted concentration of half-maximal effect. The gist of the method:
as §2

Test [4] can be described thus: A CellTox Green Cytotoxicity Assay to monitor cytotoxicity in HEK293 cells - 8 hour (AID 1224884). Note: nearly all actives have a fitted effect of over 35% in size. Note: potency is the fitted concentration of half-maximal effect. The gist of the method: as §1
Test [5] in a line: qHTS RealTime-Glo MT Cell Viability Assay in HEK293 cells - 24 hour (AID 1224886). Note: nearly all actives have a fitted effect of over 50% in size. Note: potency is the fitted concentration of half-maximal effect. The gist of the method:
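Reads taken at 0, 8, 16, 24, 32 and 40 h from the same wells. HEK293 cells (600/well) carried RealTime-Glo reagents from seeding, with compound added after a 5 h settle at 37 C.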

The nature of test [6]: qHTS RealTime-Glo MT Cell Viability Assay in HEK293 cells - 8 hour (AID 1224887). Note: nearly all actives have a fitted effect of over 50% in size. Note: potency is the fitted concentration of half-maximal effect. The gist of the method:
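Luminescence, which tracks viable cell number through reduction of the prosubstrate to a NanoLuc substrate, was read over continuous 37 C culture. Cells (600/well) were premixed with reagent and rested 5 h before 23 nL of compound in DMSO was pinned.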
(In general: qHTS replaces the single test concentration by a dilution series.)

The nature of test [7]: A CellTox Green Cytotoxicity Assay to monitor cytotoxicity in HEK293 cells - 16 hour (AID 1224888). Note: nearly all actives have a fitted effect of over 35% in size. Note: potency is the fitted concentration of half-maximal effect. The gist of the method:
as §1

Test [8] is described as follows: qHTS RealTime-Glo MT Cell Viability Assay in HepG2 cells - 0 hour (AID 1224889). Note: nearly all actives have a fitted effect of over 50% in size. The gist of the method: (§3)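 HepG2 suspension premixed with RealTime-Glo reagents is plated at 600 cells per well and left 5 h at 37 C/5% CO2. Compounds in DMSO then go in, and bioluminescence reflecting viable cell number is recorded over 40 h.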
Test [9] can be described thus: A CellTox Green Cytotoxicity Assay to monitor cytotoxicity in HepG2 cells - 8 hour (AID 1224890). Note: nearly all actives have a fitted effect of over 45% in size. Note: potency is the fitted concentration of half-maximal effect. The gist of the method:
as §2

Test [10] is described as follows: qHTS RealTime-Glo MT Cell Viability Assay in HepG2 cells - 16 hour (AID 1224885). Note: nearly all actives have a fitted effect of over 50% in size. The gist of the method:
as §3

Where “and” joins values, the source holds several entries; their conditions need not be identical. Identical values can stand only once. Records with an inconclusive call do not appear. Where a structure was tested more than once in an assay, its records may differ in their call. Calls of active or inactive are those of the source. Calls come from the whole dose curve; as a rule, active = well fitted curve in the direction sought with a large enough effect in the repeat runs; inconclusive = weak or mixed curves; inactive = no such curve, though single readings can be large; an effect the other way counts as inactive or inconclusive.

Regarding `C[C@]12CC[C@H]3[C@@H](CCC4=CC(=O)CC[C@@H]43)[C@@H]1CC[C@@H]2OC(=O)CCc1ccccc1`, the Potency result in test [1], in test [2], in test [3], in test [4], in test [5] and in [6] was “inactive” throughout. Moreover, the Potency entry in test [7] and in [9] was “inactive” each time. In addition, the compound was called inactive in test [8].

For `CC(Cc1ccccc1)NCc1ccccc1Cl` (stereo not given), the Potency entry in test [2], in [3], in test [4], in test [10], in test [5] and in [6] was “inactive” each time. Moreover, the Potency entry in test [7] and in test [9] was “inactive” each time. In addition, the compound was classed as inactive in [8].

With `CC[N+]1(C)CCCC(OC(=O)C(O)(c2ccccc2)c2ccccc2)C1` (stereo not given), the Potency entry in test [1], in test [2], in [3], in test [4], in [5] and in [7] was “inactive” in each case. Moreover, the Potency result in test [9] is “inactive”. Also, the compound was classed as inactive in [8].

For the compound `O=C(Cc1ccccc1)c1ccccc1`, the Potency result in test [1], in [2], in test [3], in test [10], in test [5] and in [7] was “inactive” each time. Moreover, the outcome in test [8] was inactive.

As for `CC(C)CCON=O`, the Potency entry in test [2], in [3], in test [4], in [10], in [5] and in [6] was “inactive” each time. The Potency result in test [9] was “inactive”. For the same compound, the outcome in test [8] was inactive.

For the compound `CN(C)N`, the Potency result in test [2], in [10], in test [5], in test [6] and in test [9] was “inactive” throughout. For the same compound, the result in test [8] was inactive.

In the case of `[Cl-].[Cl-].[Hg+2]`, the Potency in test [1] is 21.8 µM (active) and 6.92 µM (active); in [3], 24.4 µM (active) and 3.09 µM (active); in [4], “inactive and 15.5 µM (active)”; in [6], 43.5 µM (active) and 3.47 µM (active); in test [7], 38.7 µM (active) and 11 µM (active); in test [9] it was 48.8 µM (active) and 4.9 µM (active). In addition, the Potency entry in [2] is “inactive”.

In the case of `CC(C)(C)c1ccc(CCOc2ncnc3ccccc23)cc1`, the Potency entry in test [1], in [2], in test [4], in test [5], in [6] and in test [7] was “inactive” each time. For the same compound, the Potency result in test [9] is “inactive”. In addition, in [8], the compound was classed as inactive.

With `COc1ccc(C(=O)c2c(C)n(CCN3CCOCC3)c3ccccc23)cc1`, the Potency result in [1], in test [4], in [10], in [6] and in [7] was “inactive” in each case. For the same compound, the Potency is 0.952 µM (active) in test [2] and 1.07 µM (active) in [9]. The compound was called inactive in test [8].

Consider `Nc1cccc2ccccc12`, for which the Potency result in test [1], in [2], in test [3], in [4], in test [5] and in [7] was “inactive” throughout. Also, the outcome in test [8] was inactive.

Regarding `O=C(NC(=O)c1cc(F)c(F)cc1Cl)Nc1cc(F)ccc1N1CCC(C(=O)O)CC1`, the Potency result in test [1], in [3], in [4], in [10], in [5] and in test [6] was “inactive” each time. In test [7], the Potency entry is “inactive”. Further, the compound was called inactive in test [8].

For the compound `CCC(=O)O[C@@H]1C=C2CCC3C(CCC4(C)C3CC[C@@H]4OC(=O)CC)C2CC1` (stereo not given in full), the Potency entry in test [2], in [3], in test [4], in test [10], in test [5] and in [7] was “inactive” in each case. Further, the compound was called inactive in [8].

On to `COc1cc(CC(C)N)c(OC)cc1Br` (stereo not given), for which the Potency entry in test [1], in [2], in test [4], in test [10], in [5] and in test [6] was “inactive” in each case. Moreover, the Potency entry in [7] and in test [9] was “inactive” in each case. In addition, in [8], the compound was classed as inactive.

For `O=C(O)C(F)(F)C(F)(F)C(F)(F)C(F)(F)C(F)(F)C(F)(F)C(F)(F)C(F)(F)F`, the Potency result in test [1], in test [2], in test [3], in test [4], in test [5] and in test [6] was “inactive” in each case. In addition, the Potency result in test [7] and in test [9] was “inactive” throughout.

For the compound `CCCN(CCC)C(=O)Cc1c(-c2ccc(Cl)cc2)nc2ccc(Cl)cn12`, the Potency entry in test [1], in test [2], in test [4], in [10] and in test [7] was “inactive” each time. The Potency in test [5] and in test [6] was 5.35 µM (active) each time. The result in test [8] was inactive.

Consider `O=C(CCl)CCl`, for which the Potency entry in test [2], in test [4], in [10], in test [7] and in test [9] was “inactive” throughout. Moreover, the Potency in test [3] is 22.7 µM (active); in [5], 18 µM (active) and 19.5 µM (active). Also, the compound was classed as inactive in test [8].

Regarding `CCC1(CCC(C)C)C(=O)NC(=O)NC1=O`, the Potency entry in test [1], in [2], in test [3], in test [4], in test [5] and in [7] was “inactive” each time. Moreover, the Potency entry in test [9] was “inactive”. Besides, in [8], the compound was called inactive.

With `CCCN(CCOc1c(Cl)cc(Cl)cc1Cl)C(=O)n1ccnc1`, the Potency result in test [1], in test [2], in test [4], in [7] and in test [9] was “inactive” each time. For the same compound, the Potency was 22.3 µM (active) and 27.5 µM (active) in test [5]; 44.6 µM (active) and 27.5 µM (active) in [6].

On to `CCCCOC(=O)CCC(=O)OCCCC`, for which the Potency result in [1], in test [2], in [4], in [5], in test [6] and in test [7] was “inactive” in each case. In addition, in test [9], the Potency entry was “inactive”. Besides, the call in [8] was inactive.

For `Cc1nc2ccccc2c(=O)n1-c1ccccc1Cl`, the Potency result in [1], in test [2], in test [3], in [4], in [7] and in test [9] was “inactive” throughout. In addition, the Potency in [5] was 21.4 µM (active).

Values taken from PubChem BioAssay (Tox21).
